In PubChem BioAssay AID651871 (Sanford-Burnham Center for Chemical Genomics, 2012):
Several values for one entry are separate records, joined by “and”; a condition that tells them apart may be missing. Equal entries are not always repeated.

These compounds were tested on H9c2 (assay: protection of cardiomyocytes from stress damage, SAR follow-up, cell-based, panel, H9c2 and HL-1, ATP luminescence, set 2 (AID 651871;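 further: cells exposed to stressor for 2 h before ATP readout; reference of the scale not given here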)). Details: H9c2/HL-1 cardiomyocytes, H2O2 oxidative stress; with H2O2, run 1, at 79 µM (top of the series).
`COc1cc(-c2cc(C(=O)Nc3cccc(C(=O)NCc4ccccc4)c3)c3ccccc3n2)cc(OC)c1OC` gave an activity (protection/inhibition) of 83.5%.
In the case of `COc1ccc2nc(-c3cc(OC)c(OC)c(OC)c3)cc(C(=O)NCC(=O)Nc3ccc(C(C)=O)cc3)c2c1`, the activity (protection/inhibition) was 92.2% and 97.6%.
`CCOC(=O)c1cccc(NC(=O)CNC(=O)c2cc(-c3cc(OC)c(OC)c(OC)c3)nc3ccccc23)c1` gave an activity (protection/inhibition) of 77.6%.
`COc1ccc2c(c1OC)C(=O)N1c3ccccc3C(=O)N(Cc3cccc(Cl)c3Cl)C21` (centres undefined) was tested, and the activity (protection/inhibition) was 62.2% and 104% and 61.7%.
